Measurements reported in PubChem BioAssay (NCI).
Several values for one entry are separate records, joined by “and”; a condition that tells them apart may be missing. Identical values can stand only once. This is part of a sample that, as a whole, favours compounds with a hit. Of some 79,000 tested, about 15% had one in any assay. The source holds several records for some structures; these can differ, active in one and inactive in another. Activity calls are given as the source filed them. Cut-off read from the data, not from the text of the source: active = growth inhibition above about 70%; inactive = the rest.

Assays:
[1] = NCI Yeast Anticancer Drug Screen. Data for the rad52 strain (AID 147);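 note: 0% = growth of vehicle-treated control cultures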; conditions: S. cerevisiae rad52 mutant growth inhibition, stronger effect = higher value
Outline: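 Growth of repair-deficient yeast cells was compared between compound-treated and vehicle-treated cultures to give percent inhibition.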

[2] = NCI Yeast Anticancer Drug Screen. Data for the wt1 strain (AID 149);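 note: 0% = growth of vehicle-treated wt1 cultures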; conditions: S. cerevisiae wt1 strain (SPY 50644) growth inhibition, stronger effect = higher value
Outline: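 Each compound is tested on wt1 yeast and the loss of growth versus vehicle gives the inhibition value.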

[3] = NCI Yeast Anticancer Drug Screen. Data for the rad50EPP+ strain (AID 151);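 note: 0% = growth of vehicle-treated control cultures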; conditions: S. cerevisiae rad50 mutant strain, stronger effect = higher value
Outline: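 Measured: growth inhibition of rad50EPP+ yeast. Reference: vehicle-treated controls. Screen uses strains with defined genetic alterations in DNA damage repair or cell cycle control.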

[4] = NCI Yeast Anticancer Drug Screen. Data for the mgt1 strain (AID 153); conditions: S. cerevisiae mgt1 mutant growth inhibition, stronger effect = higher value
Outline: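 Compounds were applied to mgt1 mutant yeast, and growth was then compared against vehicle-treated control cultures to give percent inhibition.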

[5] = NCI Yeast Anticancer Drug Screen. Data for the rad50 strain (AID 155);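 note: 0% = growth of vehicle-only cultures of the same strain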; conditions: S. cerevisiae rad50 strain growth inhibition, stronger effect = higher value
Outline: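 Vehicle-treated cultures provide the reference for the growth inhibition reported for compound-exposed, repair-deficient yeast.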

[6] = NCI Yeast Anticancer Drug Screen. Data for the mec2-1 strain (AID 157); conditions: S. cerevisiae mec2-1 strain, stronger effect = higher value
Outline: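 Compounds were applied to mec2-1 yeast cells. Their growth was then compared with that of vehicle-treated cultures to give growth inhibition.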

[7] = NCI Yeast Anticancer Drug Screen. Data for the rad14 strain (AID 159);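 note: 0% = growth of vehicle-treated control cultures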; conditions: S. cerevisiae rad14 strain growth inhibition, stronger effect = higher value
Outline: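 Inhibition of growth is reported for a repair-deficient yeast mutant following compound treatment, calculated relative to cultures that received vehicle.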

[8] = NCI Yeast Anticancer Drug Screen. Data for the sgs1 mgt1 strain (AID 161);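 note: 0% = growth of cultures given vehicle only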; conditions: S. cerevisiae sgs1 mgt1 strain, stronger effect = higher value
Outline: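 Compounds are added to genetically altered yeast, and growth is compared with cultures given vehicle alone to give percent inhibition.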

[9] = NCI Yeast Anticancer Drug Screen. Data for the CLN2oe strain (AID 163);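 note: 0% = growth of vehicle-only control cultures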; conditions: S. cerevisiae CLN2oe strain, stronger effect = higher value
Outline: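 Cells of an engineered yeast line with disturbed cell-cycle regulation are treated with compound. Inhibition of growth is then calculated relative to the vehicle-treated reference.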

[10] = NCI Yeast Anticancer Drug Screen. Data for the cln2 rad14 strain (AID 165);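 note: 0% = growth equal to vehicle treated cultures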; conditions: S. cerevisiae cln2 rad14 strain, stronger effect = higher value
Outline: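 Strain: cln2 rad14 yeast, altered in cell cycle control and DNA damage repair. Read-out: growth inhibition vs vehicle.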

[11] = NCI Yeast Anticancer Drug Screen. Data for the bub3 strain (AID 167); conditions: S. cerevisiae bub3 mutant strain, stronger effect = higher value
Outline: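 Mutant yeast screening strain plus compound; vehicle-treated cultures serve as the 0% inhibition reference.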

[12] = NCI Yeast Anticancer Drug Screen. Data for the wt2 strain (AID 169); conditions: S. cerevisiae wt2 strain growth inhibition, stronger effect = higher value
Outline: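 Growth of compound-treated yeast is measured and expressed as inhibition relative to vehicle-only controls.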

[13] = NCI Yeast Anticancer Drug Screen. Data for the mlh1 strain (AID 171);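 note: 0% = growth of vehicle-treated control cultures of the same strain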; conditions: S. cerevisiae mlh1 strain growth inhibition, stronger effect = higher value
Outline: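 Test agents were incubated with yeast bearing a defined DNA damage repair or cell cycle control alteration; values are growth inhibition normalised to vehicle-treated cultures.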

[14] = NCI Yeast Anticancer Drug Screen. Data for the sgs1 strain (AID 173);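 note: 0% = growth of vehicle-only control cultures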; conditions: S. cerevisiae sgs1 mutant, stronger effect = higher value
Outline: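 Strain with an altered DNA repair or cell cycle pathway exposed to compound. Growth then measured. Value = inhibition versus vehicle control.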

[15] = NCI Yeast Anticancer Drug Screen. Data for the mlh1 rad18 strain (AID 175); conditions: S. cerevisiae mlh1 rad18 strain growth inhibition, stronger effect = higher value
Outline: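 A repair-deficient yeast strain is exposed to test compound, and growth is scored relative to vehicle-treated controls.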

[16] = NCI Yeast Anticancer Drug Screen. Data for the rad18 strain (AID 177); conditions: S. cerevisiae rad18 mutant growth inhibition, stronger effect = higher value
Outline: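 DNA-repair-defective yeast; compound treatment; growth inhibition scored against vehicle.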

[17] = at 5.0 µM (retest, dose inferred, filed as 0.5)
[18] = at 50.0 µM (retest, dose inferred, filed as 5.0)

Measured: growth inhibition

O=C(O)C1C2c3ccccc3C(c3ccccc32)C1C(=O)O (stereo unspecified)
71.2% (active) and -29.5% (inactive): [11]; at 50.0 µM
inactive: [1]; at 1.2 µM -1% | [1]; at 3.7 µM -1% | [1]; at 11.0 µM 2% | [1]; at 33.0 µM 0% | [1]; at 100.0 µM 11% | [2]; at 1.2 µM -3% | [2]; at 3.7 µM -3% | [2]; at 11.0 µM -2% | [2]; at 33.0 µM -1% | [2]; at 100.0 µM -2% | [3]; at 1.2 µM -4% | [3]; at 3.7 µM -3% | [3]; at 11.0 µM 2% | [3]; at 33.0 µM -3% | [3]; at 100.0 µM -4% | [4]; at 1.2 µM -3% | [4]; at 3.7 µM -2% | [4]; at 11.0 µM -2% | [4]; at 33.0 µM -2% | [4]; at 100.0 µM 0% | [5]; at 1.2 µM 0% | [5]; at 3.7 µM 4% | [5]; [17] 7% | [5]; at 11.0 µM 4% | [5]; at 33.0 µM 3% | [5]; [18] 47% | [5]; at 50.0 µM 52.6% and -32.8% | [5]; at 100.0 µM 12% | [6]; at 1.2 µM -2% | [6]; at 3.7 µM -5% | [6]; [17] -7% | [6]; at 11.0 µM -3% | [6]; at 33.0 µM -2% | [6]; [18] -1% | [6]; at 100.0 µM -1% | [7]; at 1.2 µM -2% | [7]; at 3.7 µM 1% | [7]; at 11.0 µM 0% | [7]; at 33.0 µM -2% | [7]; at 100.0 µM 2% | [8]; [17] -5% | [8]; [18] 16% | [8]; at 50.0 µM 52.7% and -33% | [9]; at 1.2 µM -4% | [9]; at 3.7 µM 2% | [9]; at 11.0 µM -4% | [9]; at 33.0 µM -3% | [9]; at 100.0 µM 1% | [10]; [17] 3% | [10]; [18] 10% | [10]; at 50.0 µM 25% and 11.1% | [11]; at 1.2 µM -4% | [11]; at 3.7 µM -3% | [11]; [17] 2% | [11]; at 11.0 µM -5% | [11]; at 33.0 µM -2% | [11]; [18] 17% | [11]; at 100.0 µM -2% | [12]; at 1.2 µM 0% | [12]; at 3.7 µM -10% | [12]; at 11.0 µM 5% | [12]; at 33.0 µM -1% | [12]; at 100.0 µM -16% | [13]; at 1.2 µM -4% | [13]; at 3.7 µM -4% | [13]; at 11.0 µM -1% | [13]; at 33.0 µM -4% | [13]; at 100.0 µM 1% | [14]; at 1.2 µM -12% | [14]; at 3.7 µM -22% | [14]; at 11.0 µM -3% | [14]; at 33.0 µM 5% | [14]; at 100.0 µM 12% | [15]; [17] 3% | [15]; [18] 69% | [15]; at 50.0 µM 37.1% and -42.5% | [16]; at 1.2 µM -4% | [16]; at 3.7 µM -2% | [16]; at 11.0 µM -1% | [16]; at 33.0 µM -2% | [16]; at 100.0 µM 6%
86.6% (active) and -20.4% (inactive): [6]; at 50.0 µM

CN(C)CCSC1=Nc2ccc(Cl)cc2C(c2ccccc2Cl)=NC1
active: [7]; at 100.0 µM 75% | [14]; at 100.0 µM 70%
inactive: [1]; at 1.2 µM -1% | [1]; at 3.7 µM -8% | [1]; at 11.0 µM 3% | [1]; at 33.0 µM 4% | [1]; at 100.0 µM 51% | [2]; at 1.2 µM -1% | [2]; at 3.7 µM -1% | [2]; at 11.0 µM 0% | [2]; at 33.0 µM 2% | [2]; at 100.0 µM -1% | [3]; at 1.2 µM -3% | [3]; at 3.7 µM -2% | [3]; at 11.0 µM -2% | [3]; at 33.0 µM -3% | [3]; at 100.0 µM 0% | [4]; at 1.2 µM -2% | [4]; at 3.7 µM -1% | [4]; at 11.0 µM 0% | [4]; at 33.0 µM 6% | [4]; at 100.0 µM 66% | [5]; at 1.2 µM -1% | [5]; at 3.7 µM 2% | [5]; [17] 12% | [5]; at 11.0 µM 2% | [5]; at 33.0 µM 8% | [5]; [18] 47% | [5]; at 50.0 µM 61.8% and 39.5% | [5]; at 100.0 µM 51% | [6]; at 1.2 µM -2% | [6]; at 3.7 µM -2% | [6]; [17] 3% | [6]; at 11.0 µM 0% | [6]; at 33.0 µM 9% | [6]; [18] 12% | [6]; at 50.0 µM -4.25% and -24.8% | [6]; at 100.0 µM 33% | [7]; at 1.2 µM 0% | [7]; at 3.7 µM 4% | [7]; at 11.0 µM 17% | [7]; at 33.0 µM 45% | [8]; [17] 11% | [8]; [18] 47% | [8]; at 50.0 µM 50% and 24.2% | [9]; at 1.2 µM -1% | [9]; at 3.7 µM -1% | [9]; at 11.0 µM 4% | [9]; at 33.0 µM 15% | [9]; at 100.0 µM 24% | [10]; [17] 4% | [10]; [18] 8% | [10]; at 50.0 µM 15.7% and -4.25% | [11]; at 1.2 µM -1% | [11]; at 3.7 µM -3% | [11]; [17] 0% | [11]; at 11.0 µM -3% | [11]; at 33.0 µM 9% | [11]; [18] 52% | [11]; at 50.0 µM 61.9% and 10.9% | [11]; at 100.0 µM 50% | [12]; at 1.2 µM -3% | [12]; at 3.7 µM -3% | [12]; at 11.0 µM -8% | [12]; at 33.0 µM -6% | [12]; at 100.0 µM 63% | [13]; at 1.2 µM -1% | [13]; at 3.7 µM -4% | [13]; at 11.0 µM -1% | [13]; at 33.0 µM -27% | [13]; at 100.0 µM 64% | [14]; at 1.2 µM -2% | [14]; at 3.7 µM -1% | [14]; at 11.0 µM 0% | [14]; at 33.0 µM 16% | [15]; [17] 4% | [15]; [18] 28% | [15]; at 50.0 µM 40.2% and 7.1% | [16]; at 1.2 µM -2% | [16]; at 3.7 µM -1% | [16]; at 11.0 µM 6% | [16]; at 33.0 µM 15% | [16]; at 100.0 µM 47%
